About 79,000 compounds went through this panel and 15% of them were active in at least one assay; those are over-represented in the sample as a whole. Unmarked numbers belong to inactive results. The source made the active and inactive calls. No stated cut-off is given here; in the data, active means growth inhibition above about 70%; inactive means the rest.
How the values were obtained:
[1] = NCI Yeast Anticancer Drug Screen. Data for the rad50 strain (AID 155);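 further: 0% = growth of vehicle-only cultures of the same strain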; conditions: S. cerevisiae rad50 strain growth inhibition, hits give high values
Procedure, shortened: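 Yeast carrying a defined DNA repair defect were exposed to test compounds, and growth was compared with vehicle-treated controls to give percent inhibition.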

[2] = NCI Yeast Anticancer Drug Screen. Data for the mec2-1 strain (AID 157); conditions: S. cerevisiae mec2-1 strain, hits give high values
Procedure, shortened: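 Test agents were screened against the mec2-1 yeast strain, with defined DNA repair or cell cycle alteration. Growth was scored as inhibition against vehicle-only controls.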

[3] = NCI Yeast Anticancer Drug Screen. Data for the sgs1 mgt1 strain (AID 161);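 further: 0% = growth of cultures given vehicle only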; conditions: S. cerevisiae sgs1 mgt1 strain, hits give high values
Procedure, shortened: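 Genetically altered yeast, compound exposure, growth inhibition relative to vehicle.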

[4] = NCI Yeast Anticancer Drug Screen. Data for the cln2 rad14 strain (AID 165);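 further: 0% = growth equal to vehicle treated cultures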; conditions: S. cerevisiae cln2 rad14 strain, hits give high values
Procedure, shortened: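 Growth of compound-exposed yeast (cln2 rad14 genotype) measured and expressed as inhibition relative to vehicle.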

[5] = NCI Yeast Anticancer Drug Screen. Data for the bub3 strain (AID 167); conditions: S. cerevisiae bub3 mutant strain, hits give high values
Procedure, shortened: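 Compounds were applied to a genetically altered yeast strain carrying a cell-cycle control defect. Growth inhibition was scored against vehicle-treated controls.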

[6] = NCI Yeast Anticancer Drug Screen. Data for the mlh1 rad18 strain (AID 175); conditions: S. cerevisiae mlh1 rad18 strain growth inhibition, hits give high values
Procedure, shortened: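 In this whole-cell yeast screen, a strain with altered DNA damage repair is challenged with compound, and its growth is measured against matched vehicle-treated controls.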

[7] = at 5.0 µM (retest, dose inferred, filed as 0.5)
[8] = at 50.0 µM (retest, dose inferred, filed as 5.0)

Row | Structure (SMILES) | growth inhibition [1, 7] | growth inhibition [1, 8] | growth inhibition ([1]; at 50.0 µM) | growth inhibition [2, 7] | growth inhibition [2, 8] | growth inhibition ([2]; at 50.0 µM) | growth inhibition [3, 7] | growth inhibition [3, 8] | growth inhibition ([3]; at 50.0 µM) | growth inhibition [4, 7] [%] | growth inhibition [4, 8] | growth inhibition ([4]; at 50.0 µM) | growth inhibition [5, 7] | growth inhibition [5, 8] | growth inhibition ([5]; at 50.0 µM) | growth inhibition [6, 7] | growth inhibition [6, 8] | growth inhibition ([6]; at 50.0 µM)
1 | O=C(O)CC(NC(=O)CP(=O)(O)O)C(=O)O.[NH-]C1CCCCC1[NH-].[Pt+2] (configuration not stated) | 30% | 24% | -2.95% | 2% | 3% | -27.1% | 26% | 11% | -27.9% | 22 | 16% | 20.8% | 18% | 23% | -12.2% | 18% | 2% | -23.1%
2 | CCOc1ccccc1C(=O)Nc1cc(C)nn1-c1ccccc1 | 5% | 4% | 29.4% | 7% | 4% | 99.2% (active) | 7% | 6% | 99.4% (active) | 0 | -1% | 98.8% (active) | -1% | -3% | 99.3% (active) | -1% | 0% | 99.5% (active)
3 | CN1C/C(=C\c2ccccc2)C(=O)C(c2ccccc2)C1 (configuration not stated) | -1% | 94% (active) | 1.9% | 0% | 95% (active) | 19.9% | 0% | 96% (active) | 28.8% | 1 | 94% (active) | -20.6% | -7% | 95% (active) | 77.2% (active) | -1% | 95% (active) | 31.4%
4 | Oc1cc2c(cc1C(c1ccc(F)cc1)N1CCCCC1)OCO2 (configuration not stated) | -1% | 76% (active) | 63% | -5% | 73% (active) | 64.4% | 6% | 77% (active) | 85.5% (active) | -4 | 39% | 54.9% | -8% | 54% | 84.4% (active) | -1% | 88% (active) | 59.3%
5 | COc1cc(C(c2cc3c(cc2O)OCO3)N2CCN(C(c3ccc(O)c(OC)c3)c3cc4c(cc3O)OCO4)CC2)ccc1O (configuration not stated) | -1% | 98% (active) | 99.2% (active) | 3% | 99% (active) | 99.3% (active) | -3% | 97% (active) | 99.5% (active) | 2 | 82% (active) | 96.7% (active) | -1% | 99% (active) | 99% (active) | 2% | 98% (active) | 98.5% (active)
6 | Nc1nc(-c2ccccc2)cc(-c2ccccc2O)n1 | 7% | -1% | 40.8% | 0% | 15% | 20.5% | 12% | 19% | 62.6% | 13 | 9% | 69.2% | 9% | 23% | 26.1% | 8% | 11% | 67.7%
7 | CCCCC(CC)COC(=O)c1cc2ccccc2oc1=O (configuration not stated) | 3% | 7% | 70.8% (active) | 1% | 13% | 61.8% | 3% | 21% | 68.5% | 5 | 4% | 49.5% | 11% | 35% | 79.6% (active) | 3% | 19% | 67.8%
8 | CC(=O)SC1C(=O)N(C)C(SC(C)=O)C(=O)N1C (configuration not stated) | -5% | -21% | 95.8% (active) | -5% | 11% | 97% (active) | 0% | 55% | 96.6% (active) | -1 | 0% | 95% (active) | 0% | -3% | 95.6% (active) | -2% | 70% (active) | 96.5% (active)
9 | COc1cc(OC)c(C(c2cc3c(cc2O)OCO3)N2CCOCC2)c(OC)c1 (configuration not stated) | 2% | 99% (active) | 57.9% | 2% | 98% (active) | 61.1% | -1% | 98% (active) | 50.3% | 0 | 99% (active) | 23.7% | 5% | 99% (active) | 18.8% | -2% | 99% (active) | 63.2%
10 | C=C1C(=O)[C@@]23CC[C@H]4[C@@](C)(CCC[C@@]4(C)C(=O)OC)[C@@H]2CC[C@]1(O)C3 | 83% (active) | 99% (active) | 92.2% (active) | 92% (active) | 99% (active) | 94.4% (active) | 83% (active) | 99% (active) | 94% (active) | 54 | 99% (active) | 92.2% (active) | 94% (active) | 99% (active) | 93.7% (active) | 92% (active) | 99% (active) | 90.8% (active)
11 | CC(O)CC(O)CC1CCCO1 (configuration not stated) | 5% | 22% | 39.2% | 1% | 9% | 35.6% | 1% | 4% | 25.2% | 2 | 9% | 33.1% | 3% | 19% | 82.7% (active) | 3% | 8% | 41.2%
12 | Cc1ccc(S(=O)(=O)C(C#N)(CCC(=O)/C=C/c2ccccc2)CCC(=O)/C=C/c2ccccc2)cc1 | 1% | 6% | 16.2% | -4% | 35% | 2.35% | 2% | -2% | 26.9% | 3 | 4% | 77.3% (active) | -3% | -2% | -9.3% | 1% | -28% | 20%
13 | O=C(CC1(O)CCCCC1)OC1CCCC1 | -1% | 0% | 58.3% | -1% | -11% | -13.2% | 1% | 0% | 5.85% | -14 | 19% | 62.8% | 5% | -10% | -58.9% | 7% | 10% | 6.2%
14 | OC(c1ccccc1)c1cccc2ccccc12 (configuration not stated) | -1% | 47% | 91.3% (active) | -5% | 14% | 67.3% | 20% | 25% | -1.85% | -8 | 18% | 44.8% | -1% | 30% | 67% | -1% | 25% | 43.1%
15 | S=C(NC(=S)Nc1ccccc1)Nc1ccccc1 | 0% | 29% | 93.8% (active) | -5% | 37% | 82.9% (active) | 7% | 69% | 96.3% (active) | -8 | 8% | 91.7% (active) | -1% | 21% | 96.3% (active) | 8% | 55% | 95.3% (active)
16 | O=C(CSc1nnc(Cc2ccccc2)o1)Nc1ccc(Cl)cc1[N+](=O)[O-] | 1% | 56% | 83% (active) | -13% | 57% | 50.3% | 4% | 49% | 76.5% (active) | 10 | 51% | 21.8% | -10% | 64% | 15.1% | 4% | 53% | 83.8% (active)
17 | CN=S(=O)(OCCCCOS(=O)(=NC)c1ccccc1)c1ccccc1 (configuration not stated) | 16% | 26% | 47.6% | 9% | 8% | -2.25% | 20% | 28% | -18.1% | 8 | 10% | -12.4% | 11% | 10% | -29.3% | 39% | 40% | -52.3%
18 | COc1ccc(CSC(=S)Nc2cc(C)c(C)cc2[N+](=O)[O-])cc1 | 9% | 93% (active) | 95.8% (active) | 6% | 95% (active) | 97.8% (active) | 46% | 96% (active) | 97.5% (active) | -11 | 90% (active) | 93% (active) | 4% | 96% (active) | 97% (active) | 60% | 95% (active) | 98% (active)
19 | COc1ccc(N=NC(C(=O)c2ccccc2)C(=O)c2ccccc2)cc1 | 29% | 96% (active) | 92.3% (active) | -1% | 94% (active) | 93.2% (active) | 20% | 94% (active) | 92.4% (active) | 6 | 95% (active) | 88.7% (active) | -3% | 97% (active) | 91.2% (active) | -18% | 97% (active) | 91.2% (active)

From PubChem BioAssay (NCI)
